Results filed as inconclusive are left out. A call without a number means that no potency is given here. The source made the active and inactive calls. Calls come from the whole dose curve; as a rule, active = well fitted curve in the direction sought with a large enough effect; inconclusive = small, poorly fitted or top-dose-only effect, or another doubt; inactive = no such curve, though single readings can be large; an effect the other way counts as inactive or inconclusive.
Experiments:
[1] = molecular target: Aldehyde dehydrogenase, mitochondrial (Homo sapiens) (UniProt P05091); assay: qHTS for Inhibitors of the Aldehyde Dehydrogenase Family (ALDH2) Primary screen (AID 2061308); note: nearly all actives have a fitted effect of over 55% in size
[2] = molecular target: Retinaldehyde dehydrogenase 3 (Homo sapiens) (UniProt P47895); assay: qHTS for Inhibitors of the Aldehyde Dehydrogenase Family (ALDH1A3) Primary screen (AID 2061315)

Compound | Potency [1] | Potency [2]
CC(=O)Nc1nc(-c2ccc3c(c2)CCN3C(=O)c2ccccc2C)c(C)s1 | inactive | inactive
Cc1cc(NC(=O)c2ccc(C)c(Nc3nccc(-c4cccnc4)n3)c2)cc(-n2cnc(C)c2)c1 | inactive | inactive
O=c1[nH]c2ccc(S(=O)(=O)N3CCN(S(=O)(=O)c4c(F)cccc4F)CC3)cc2[nH]c1=O | inactive | inactive
O=C([C@H](Cc1ccc(O[S+](=O)([O-])c2cccc3cccnc23)cc1)N[S+](=O)([O-])c1cccnc1)N1CCN(c2ccccc2)CC1 | inactive | inactive
Nc1ccccc1OCCn1c(CCNC(=O)C2CCCCC2)nc2ccccc21 | inactive | inactive
Cc1ccc(-c2nc(NCC(=O)Nc3cccc(C(=O)O)c3)c3ccccc3n2)cc1 | inactive | inactive
COc1ccc(-c2nnc3n2N=C(c2cc(OC)ccc2OC)CS3)c(OC)c1 | inactive | inactive
Cc1cccc(-n2cnc3cc(C(=O)NC4CCCC4)ccc32)c1 | inactive | inactive
NC(=O)c1ccc(-c2noc(-c3ccccc3F)n2)cc1 | inactive | inactive
Cc1cccc(-c2ccc3ncnc(NCc4cc(C)cs4)c3c2)c1 | inactive | inactive
O=C(Nc1ccc(Cl)c(Cl)c1)Nc1nnc(C2CCCCC2)s1 | inactive | inactive
O=C(Nc1ncc(Cc2ccc(C(F)(F)F)cc2)s1)c1ccc(-c2cccc([N+](=O)[O-])c2)o1 | inactive | inactive
COc1cccc(CN(C)c2ccc([S+](=O)([O-])Nc3nccs3)cc2)c1O | inactive | inactive
COc1ccc(-n2cnc3c(c2=N)C(c2cccc(OC)c2)c2c(ccc4ccccc24)O3)cc1 (stereo not given) | inactive | inactive
Cc1cc(NS(=O)(=O)CCNC(=O)Cc2ccc(Cl)c(Cl)c2)no1 | inactive | inactive
COc1ccccc1C1N=C(Nc2nc3ccccc3o2)NC2=C1C(=O)CCC2 (stereo not given) | inactive | inactive
O=C(Nc1ccc(-c2nc3ccccc3[nH]2)cc1)c1ccncc1 | inactive | inactive
O=C(Cc1nnc(-c2nc3ccccc3[nH]2)o1)Nc1cc(C(F)(F)F)ccc1Cl | inactive | inactive
Cn1ncc(Cl)c1-c1cc(C(=O)N[C@H](CN)Cc2ccc(F)c(F)c2)oc1Cl | inactive | inactive
CC(=O)Nc1sc2c(c1-c1nc(-c3ccccc3)cs1)CCN(C(C)C)C2 | inactive | inactive
Oc1ccc(CCc2ccccc2F)c2cccnc12 | inactive | inactive
O=C1CCCC2=C1C(c1cccc(Oc3ccccc3)c1)N=C(Nc1nc3ccccc3o1)N2 (stereo not given) | inactive | inactive

Compound | Potency [1] | Potency [2]
Cc1cc(C)nc(NC(=S)N2CCN(c3cccc([N+](=O)[O-])c3)CC2)c1 | inactive | inactive
COc1ccc(CC(=O)Nc2ccc(S(=O)(=O)Nc3cc(C)on3)cc2)cc1OC | inactive | inactive
CCC(=O)NC(c1ccc(C)cc1)c1cc([N+](=O)[O-])c2cccnc2c1O (stereo not given) | inactive | inactive
NCCCC(=O)Nc1ccc(Cl)cc1C(=O)c1ccc[nH]1 | inactive | inactive
O=C1CCc2cc(S(=O)(=O)Nc3ccncc3)ccc2N1 | inactive | inactive
COC(=O)c1ccccc1NC(=O)c1ccc(C#N)cc1 | inactive | inactive
Cc1cc(N[S+](=O)([O-])c2cc3c(cc2Cl)CCC(=O)N3)ccc1Br | inactive | inactive
Cc1nc(CCNc2ncnc3ccc(-c4ccc5c(c4)OCO5)cc23)cs1 | inactive | inactive
COc1cc(F)c(S(=O)(=O)N2CCN(S(=O)(=O)c3ccc(NC(C)=O)cc3)CC2)c(F)c1 | inactive | inactive
O=C(OCC#CCSc1nnc(-c2cccc3ccccc23)o1)c1ccc(Cl)c(C(F)(F)F)c1 | inactive | inactive
Cn1c2cc(B(O)O)sc2c2cnn(Cc3ccccc3F)c(=O)c21 | inactive | inactive
Cc1cc(NC(=O)Nc2nnc(-c3ccncc3)s2)ccc1Cl | inactive | inactive
Cc1ccc(Cl)cc1NC(=O)c1nc[nH]c1C(=O)Nc1nc2ccccc2[nH]1 | inactive | inactive
CCN1CCC[C@@H]1CNC(=O)c1ccc2c(c1)NC(=O)/C(=C/c1ccccc1F)S2 | inactive | inactive
O=C(Nc1ccc(-c2nc3ccccc3[nH]2)cc1)Nc1ccc2c(c1)CCCO2 | inactive | inactive
Cc1c(P(=S)(c2ccccc2)c2ccccc2)[n+]2ccccc2n1CC(=O)c1ccccc1 | inactive | inactive
CC(=O)O[C@@]1(C)[C@@H]2CC(=C(C)C)C(=O)C[C@@]2(C)CC[C@H]1OC(=O)C1(C)OC1C (stereo not given in full) | inactive | inactive
Cc1noc(C)c1-c1ccc2ncnc(NCc3ccccc3C(F)(F)F)c2c1 | inactive | inactive
NC(=O)C1CCN(c2nc(-c3ccccc3Cl)cs2)CC1 | inactive | inactive
O=C(Nc1ccc(S(=O)(=O)Nc2nccs2)cc1)c1ccc2ccccc2c1 | inactive | inactive
CC(=O)O[C@@H]1C(=O)O[C@@H]2[C@H]1OC(=O)[C@@H]2OC(C)=O | inactive | inactive
Oc1ccc(CNc2nccc3ccccc23)c2cccnc12 | inactive | inactive

Compound | Potency [1] | Potency [2]
N#CN/C(=N\c1nnc(-c2ccncc2)s1)Nc1ccc(F)c(C(F)(F)F)c1 | inactive | inactive
Cn1c2cc(B(O)O)sc2c2cnn(Cc3ccc(F)cc3F)c(=O)c21 | inactive | inactive
COc1cc(F)c(S(=O)(=O)N2CCCN(S(=O)(=O)c3cccc(NC(C)=O)c3)CC2)c(F)c1 | inactive | inactive
CC(=O)Nc1cccc(-c2csc(Nc3cc(C)ccn3)n2)c1 | inactive | inactive
COC1=CC(=O)C[C@@H](C)[C@@]12Oc1c(Cl)c(OC)cc(OC)c1C2=O | inactive | inactive
CC(C)(C)n1nc(Cc2cccc([N+](=O)[O-])c2)c2c(N)ncnc21 | inactive | inactive
Cc1ccc(C)c(-c2cc(C(F)(F)F)nn2-c2ccc(S(N)(=O)=O)cc2)c1 | inactive | inactive
CNc1oc(-c2cccc3ncccc23)nc1C#N | inactive | inactive
COc1cccc(NCc2ccc(O)c3ncccc23)n1 | inactive | inactive
Cc1ccc(-c2cc(C(=O)Nc3ccc(C#N)cc3)c3ccccc3n2)cc1C | inactive | inactive
N#Cc1ccc(-c2ccc(=O)n(CC(=O)NCCc3ccccc3)n2)cc1 | inactive | inactive
Cc1ccc(NS(=O)(=O)c2cc3c(cc2/C=C/c2ccccc2)NC(=O)CO3)cc1C | inactive | inactive
Cc1ccc(NS(=O)(=O)c2ccc3c(c2)CC(=O)N3C)cc1C | inactive | inactive
O=C(Nc1ccc(C(=O)Nc2nccs2)cc1)c1ccc2ccccc2c1 | inactive | inactive
CC(=O)c1ccc(N2CCN(S(=O)(=O)c3ccc4c(c3)CCC(=O)N4)CC2)cc1 | inactive | inactive
Cc1ccnc(C(=S)N2CCN(c3cccc(C(F)(F)F)c3)CC2)c1 | inactive | inactive
Cc1cc(C)n2ncc(C(=O)Nc3ccc(C)c(C)c3)c2n1 | inactive | inactive
Cc1cc(NS(=O)(=O)c2ccc(NC(=O)Cc3ccc(F)c(Cl)c3)cc2)no1 | inactive | inactive
O=C(NCc1ccccc1)Nc1ncnc2c1C(c1ccccc1)c1c(ccc3ccccc13)O2 (stereo not given) | inactive | inactive
CN[C@@H]1[C@H](O[C@H]2[C@H](O[C@@H]3[C@@H](O)[C@H](O)[C@@H](N=C(N)N)[C@H](O)[C@H]3N=C(N)N)O[C@@H](C)[C@]2(O)CO)O[C@@H](CO)[C@H](O)[C@H]1O | inactive | inactive
CC(C)c1ccccc1-c1nc(NCc2ccc(-c3cccnc3)cc2)c2[nH]cnc2n1 | inactive | inactive
Fc1cccc(CNc2ncnc3ccc(-c4cccnc4)cc23)c1 | inactive | inactive

Compound | Potency [1] | Potency [2]
CC(O)c1cc2c(s1)c1cnn(Cc3ccccc3F)c(=O)c1n2C (stereo not given) | inactive | inactive
COc1ccccc1C(=O)Nc1nc(-c2ccccc2)cs1 | inactive | inactive
c1nc(NCCc2cnc[nH]2)c2cc(-c3ccoc3)ccc2n1 | inactive | inactive
Cc1ccc(-c2cc(C(=O)N(C)c3ccccc3)c3ccccc3n2)cc1C | inactive | inactive
CCOc1ccc(CCNC(=O)c2ccnn2Cc2cccc(C)c2)cc1OCC | inactive | inactive
O=[S+]([O-])(Nc1ccccc1)c1ccc(NCc2cccc(C(F)(F)F)c2Cl)cc1 | inactive | inactive
O=C(/C=C/c1ccc(Cl)cc1)Nc1cccc([S+](=O)([O-])Nc2ccccc2F)c1 | inactive | inactive
COc1ccc(C(=O)Nc2nc(-c3ccccc3)cs2)c(NS(=O)(=O)c2ccc(C)cc2)c1 | inactive | inactive
COc1ccc(C2=Nn3c(nnc3-c3ccc(OC)c(OC)c3)SC2)cc1 | inactive | inactive
Cc1ccc(-c2ccc(=O)n(CC(=O)N(C)[C@@H](C)c3ccccc3)n2)cc1 | inactive | inactive
CN(c1cccc2cccnc12)S(=O)(=O)c1ccccc1 | inactive | inactive
CC(C)(C)n1cnc2cc(C(=O)N3CCCCC3)ccc21 | inactive | inactive
O=S(=O)(Nc1nc(-c2ccccc2C(F)(F)F)nc2ccccc12)c1ccc(-c2ccnc(C(F)(F)F)c2)cc1 | inactive | inactive
COC(=O)C1CCc2sc(NC(=O)Cc3ccccc3)c(C(=O)Nc3ccc(Cl)cc3)c21 (stereo not given) | inactive | inactive
O=[S+]1([O-])N=C(Oc2cccnc2)c2ccccc21 | inactive | inactive
Oc1ccc(CNc2cccc(C(F)(F)F)c2)c2cccnc12 | inactive | inactive
Cc1cc(C)nc(NC(=S)N2CCN(c3ccc4ccccc4n3)CC2)c1 | inactive | inactive
O=C(Nc1ccc2ccccc2c1)Nc1nnc(-c2ccccc2F)s1 | inactive | inactive
O=C(Nc1nc(-c2ccccc2)cs1)c1ccncc1NS(=O)(=O)c1cccs1 | inactive | inactive

— PubChem BioAssay (NCATS)
